# Laboratory results published in PubChem BioAssay (NCATS).
# Inconclusive results are not listed. Entries that show only a call come without a potency. Activity calls are given as the source filed them. Unless noted, calls come from the whole dose curve.
# Key:
# [1] = Inducers of the Endoplasmic Reticulum Stress Response (ERSR) in human glioma: Validation (AID 504836; active = well fitted curve in the direction sought with a large enough effect; an effect the other way counts as inactive or inconclusive); settings: human glioma cells, ER stress response reporter; series mostly up to 38.3 µM
# Procedure, shortened: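 Stably transfected U87-MG human glioma cells carrying a GRP78-based luminescent sensor were seeded at 1000 cells/well, pin-dosed with compounds and incubated 16 h. Luciferase reagent was then added, and end-point luminescence was read after 10 min at room temperature.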
# [2] = qHTS for Inhibitors of the Functional Ribonucleoprotein Complex (vRNP) of Lassa (LASV) Arenavirus: LASV Primary Screen - GLuc reporter signal (AID 1347082; calls by dose curve; tested in HEK293 reporter line; note: nearly all actives have a fitted effect of over 60% in size; note: potency is the fitted concentration of half-maximal effect); settings: LASV minigenome vRNP, Gaussia luciferase reporter; series mostly up to 57.5 µM
# [3] = qHTS for Inhibitors of the Functional Ribonucleoprotein Complex (vRNP) of Lassa (LASV) Arenavirus: Viability assay - alamar blue signal for LASV Primary Screen (AID 1347083; calls by dose curve; tested in HEK293 reporter line; note: nearly all actives have a fitted effect of over 80% in size; note: potency is the fitted concentration of half-maximal effect); settings: cell viability, alamar blue fluorescence (LASV minigenome counter-screen); series mostly up to 57.5 µM
# [4] = qHTS for Inhibitors of the Functional Ribonucleoprotein Complex (vRNP) of Lymphocytic Choriomeningitis Arenaviruses (LCMV): Viability assay - alamar blue signal for LCMV Primary Screen (AID 1347085; calls by dose curve; tested in HEK293 reporter line; note: nearly all actives have a fitted effect of over 80% in size); settings: alamar blue viability counter-screen, LCMV vRNP screen cells; series mostly up to 57.5 µM
# [5] = target: Nucleoprotein (Lymphocytic choriomeningitis virus (strain Armstrong)) (UniProt P09992); experiment: qHTS for Inhibitors of the Functional Ribonucleoprotein Complex (vRNP) of Lymphocytic Choriomeningitis Arenaviruses (LCMV): LCMV Primary Screen - GLuc reporter signal (AID 1347086); settings: LCMV minigenome vRNP cell assay, Gaussia luciferase reporter; series mostly up to 57.5 µM; note: nearly all actives have a fitted effect of over 70% in size; note: potency is the fitted concentration of half-maximal effect
# Chain of Nucleoprotein (Lymphocytic choriomeningitis virus (strain Armstrong)) (P09992 whole entry, looked up): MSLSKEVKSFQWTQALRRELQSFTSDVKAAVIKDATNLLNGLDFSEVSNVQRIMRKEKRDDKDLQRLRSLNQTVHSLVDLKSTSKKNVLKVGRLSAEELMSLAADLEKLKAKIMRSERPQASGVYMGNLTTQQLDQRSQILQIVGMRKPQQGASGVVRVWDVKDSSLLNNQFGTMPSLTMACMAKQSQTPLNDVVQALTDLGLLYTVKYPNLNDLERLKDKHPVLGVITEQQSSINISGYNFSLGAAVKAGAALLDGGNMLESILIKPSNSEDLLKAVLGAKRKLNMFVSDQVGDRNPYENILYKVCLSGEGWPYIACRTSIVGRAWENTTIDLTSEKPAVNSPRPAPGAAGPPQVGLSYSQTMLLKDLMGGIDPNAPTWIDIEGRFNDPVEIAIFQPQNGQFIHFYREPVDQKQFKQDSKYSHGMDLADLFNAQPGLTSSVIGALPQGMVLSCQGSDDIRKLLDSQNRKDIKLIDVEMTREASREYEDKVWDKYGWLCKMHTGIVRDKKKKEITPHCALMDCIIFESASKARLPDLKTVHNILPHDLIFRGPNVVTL
# [6] = Cytotoxicity counterscreen for inhibitors of SARS-CoV-2 cell entry (AID 1645845); settings: cell viability (SARS-CoV-2 entry assay cells); series mostly up to 57.1 µM; note: nearly all actives have a fitted effect of over 50% in size
# Procedure, shortened: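 Expi293F/hACE2 cells seeded overnight; cpd pin-transferred in DMSO, 1 h preincubation, + media, 48 h 37 C 5% CO2; ATPLite 1step luminescence; normalized to cells and no cells.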
# [7] = Primary qHTS for Huh7 cytotoxicity: counterscreen for inhibitors of MERS-S pseudotyped particle cell entry (AID 1479147); settings: cell viability read-out; series mostly up to 57.1 µM
# [8] = Primary qHTS for inhibitors of MERS-S pseudo-typed particle cell entry (AID 1479149); settings: MERS-S pseudotyped particle entry, luciferase; series mostly up to 57.1 µM; note: nearly all actives have a fitted effect of over 60% in size
# [9] = Primary qHTS for Vero E6 cytotoxicity: counterscreen for inhibitors of SARS-S pseudo-typed particle cell entry (AID 1479150); settings: cell viability; series mostly up to 57.1 µM
# [10] = Primary qHTS to identify inhibitors of SARS-CoV-2 cell entry (AID 1645846); settings: SARS-CoV-2 pseudovirus cell entry assay, luminescence; activity change, negative = inhibition: at 57.1 µM (top of the series) unless noted; series mostly up to 57.1 µM; note: nearly all actives have a fitted effect of over 45% in size
# Procedure, shortened: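 Inhibition of spike-mediated entry was scored in human ACE2-transfected Expi293F cells. Particles were MLV-pseudotyped with Wuhan-Hu-1 S carrying a 19-aa C-terminal deletion; signal was luciferase after two days, scaled between spike PP and fusion-protein-free PP.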
# [11] = target: Alpha-galactosidase (Coffea arabica) (UniProt Q42656); experiment: Counterscreen for Glucocerebrosidase Inhibitors: qHTS Assay for Coffee Bean alpha-Galactosidase at pH 4.5 (AID 957; active = well fitted curve in the direction sought with a large enough effect; an effect the other way counts as inactive or inconclusive); settings: purified coffee bean alpha-galactosidase, fluorogenic substrate; series mostly up to 76.9 µM
# Chain of Alpha-galactosidase (Coffea arabica) (Q42656 whole entry, looked up): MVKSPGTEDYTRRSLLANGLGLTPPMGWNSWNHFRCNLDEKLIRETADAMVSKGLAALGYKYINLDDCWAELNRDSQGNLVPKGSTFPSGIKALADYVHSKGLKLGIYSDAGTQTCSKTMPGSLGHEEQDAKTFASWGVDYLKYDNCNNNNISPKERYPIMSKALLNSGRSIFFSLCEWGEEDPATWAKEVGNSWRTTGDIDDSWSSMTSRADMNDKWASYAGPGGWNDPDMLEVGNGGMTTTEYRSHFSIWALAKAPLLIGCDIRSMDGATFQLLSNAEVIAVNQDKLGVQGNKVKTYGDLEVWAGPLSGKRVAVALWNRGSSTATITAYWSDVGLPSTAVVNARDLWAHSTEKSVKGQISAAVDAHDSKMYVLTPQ
# Procedure, shortened: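 AC50 values derive from Hill-equation modeling of concentration-response data, normalized to no-enzyme and full-activity controls. The pH 4.5 citrate assay used 2 nM coffee bean enzyme and 80 uM fluorogenic substrate for 20 min.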
# [12] = target: Alpha-galactosidase (Coffea arabica) (UniProt Q42656); experiment: Counterscreen for Glucocerebrosidase Inhibitors: qHTS Assay for Coffee Bean alpha-Galactosidase at pH 5.9 (AID 998; active = well fitted curve in the direction sought with a large enough effect; an effect the other way counts as inactive or inconclusive); settings: coffee bean alpha-galactosidase enzyme assay; series mostly up to 76.9 µM
# Procedure, shortened: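 Green coffee bean enzyme (2 nM final) was incubated with compounds (0.7 nM–77 uM) and 4-methylumbelliferyl alpha-D-galactopyranoside (80 uM) in citrate buffer pH 5.9, 20 min at room temperature. High-pH stop; fluorescence 365/440 nm; AC50 from Hill fits.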
structure (smiles),measurement,setting,value
C=CCNc1ncnc2ccc(Br)cc12,outcome,[1],inactive
same,Potency,[2],inactive
same,Potency,[3],inactive
same,Potency,[4],inactive
CN(C)Cc1cccc(N=C(c2ccccc2)c2c(O)[nH]c3cc(C(=O)N(C)C)ccc23)c1,Potency,[2],inactive
same,Potency,[3],13.7 µM (active)
same,Potency,[5],inactive
same,Potency,[6],inactive
C=C1C2[C@H](OC(C)=O)[C@@H]3CC(=O)[C@]4(C)OC[C@@]3(C)[C@@]4(O)[C@@H](OC(C)=O)[C@H](OC(C)=O)[C@@]2(COC(=O)c2ccccc2)[C@@H](OC(C)=O)C[C@@H]1O (stereo partly specified),Potency,[2],inactive
same,Potency,[3],inactive
same,Potency,[5],inactive
CCNC(=O)c1cc2c(-c3cc(OCCN4CCCC4)c(Cl)cc3Cl)nc(N)nc2s1,Potency,[2],4.85 µM (active)
same,Potency,[3],4.32 µM (active)
same,Potency,[5],1.37 µM (active)
COc1ccc(-c2cc3c(C)nc(N)nc3n(C3CCC(OCCO)CC3)c2=O)cn1 (stereo unspecified),Potency,[2],0.153 µM (active)
same,Potency,[3],0.0544 µM (active)
same,Potency,[5],0.153 µM (active)
Cc1cc(OCCCS(C)(=O)=O)cc(C)c1-c1cccc(COc2ccc3c(c2)OC[C@H]3CC(=O)O)c1,Potency,[2],inactive
same,Potency,[3],inactive
same,Potency,[5],inactive
same,Potency,[6],inactive
CCCCC/C=C\C\C=C/C=C/C=C/[C@@H](O)[C@@H](O)CCCC(=O)O,"activity change, negative = inhibition",[2],-2.59% [at 0.757 µM] (inactive)
same,"activity change, negative = reduced viability",[3],14.4% [at 0.757 µM] (inactive)
same,"activity change, negative = inhibition",[5],-32.8% [at 0.757 µM] (inactive)
C[S+](C)CCC(N)C(=O)O (stereo unspecified),Potency,[2],inactive
same,Potency,[3],inactive
same,outcome,[7],inactive
same,Potency,[8],inactive
same,outcome,[9],inactive
same,Potency,[6],inactive
Cc1cc(Cl)ccc1OCCCC(=O)NO,Potency,[2],inactive
same,Potency,[3],24.3 µM (active)
same,Potency,[5],inactive
same,Potency,[6],inactive
same,"activity change, negative = inhibition",[10],-10.4%
O=C1c2ccccc2-c2n[nH]c3cccc1c23,outcome,[11],inactive
same,outcome,[12],inactive
same,outcome,[1],inactive
same,Potency,[2],inactive
same,Potency,[3],30.6 µM (active)
same,Potency,[5],inactive
same,Potency,[6],inactive
O=C(CCCCCCC(=O)Nc1cccnc1)NO,Potency,[2],inactive
same,Potency,[3],19.3 µM (active)
same,Potency,[5],inactive
same,Potency,[10],inactive
